Records with an inconclusive call do not appear. Entries that show only a call come without a potency. Activity calls are given as the source filed them. Calls come from the whole dose curve; as a rule, active = well fitted curve in the direction sought with a large enough effect; inconclusive = small, poorly fitted or top-dose-only effect, or another doubt; inactive = no such curve, though single readings can be large or run the other way.
Test system: Zika virus NS2B-NS3 protease (linked)
Test: Optimization screen NINDS AMC qHTS for Zika virus inhibitors: Linked NS2B-NS3 protease assay
Conditions: recombinant linked NS2B-NS3 protease, AMC fluorogenic substrate; series mostly up to 52.5 µM
Outline: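 Linked NS2B-NS3 construct (NS2B hydrophilic domain joined to NS3 protease by GGGGSGGGG linker), 1 nM, preincubated 15 min with compound in 10 mM Tris-HCl pH 8.0, 0.01% Tween 20. 10 microM Bz-Nle-KRR-AMC (Km 18.3 µM) added; 15-min fluorescence change fitted to 4-parameter Hill equation.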

| SMILES | Potency |
| --- | --- |
| CC[C@@H]1O[C@]2(C=C[C@@H]1C)C[C@H]1C[C@H](CC=C(C)[C@@H](O[C@@H]3C[C@H](OC)[C@H](O[C@@H]4C[C@H](OC)[C@H](O)[C@H](C)O4)[C@H](C)O3)[C@@H](C)C=CC=C3CO[C@@H]4[C@@H](O)C(C)=C[C@@H](C(=O)O1)[C@]34O)O2 | inactive |
| CC(C)(C)CC(C)(C)c1ccc(OCCOCC[N+](C)(C)Cc2ccccc2)cc1 | inactive |
| Nc1nc(=S)c2[nH]cnc2[nH]1 | inactive |
| CC[C@H](C)[C@H]1O[C@]2(CC[C@@H]1C)C[C@@H]1C[C@@H](C/C=C(\C)[C@@H](O[C@H]3C[C@H](OC)[C@@H](O[C@H]4C[C@H](OC)[C@@H](O)[C@H](C)O4)[C@H](C)O3)[C@@H](C)/C=C/C=C3\CO[C@@H]4[C@H](O)C(C)=C[C@@H](C(=O)O1)[C@]34O)O2 | inactive |
| CCc1nc(N)nc(N)c1-c1ccc(Cl)cc1 | inactive |
| CC(C)C[C@@H](NC(=O)[C@H](Cc1ccccc1)NC(=O)c1cnccn1)B(O)O | inactive |
| C[C@H]1O[C@@H](O[C@H]2[C@@H](O)C[C@H](O[C@H]3[C@@H](O)C[C@H](O[C@H]4CC[C@]5(C)C6C[C@@H](O)[C@]7(C)[C@@H](C8=CC(=O)OC8)CC[C@]7(O)C6CC[C@@H]5C4)O[C@@H]3C)O[C@@H]2C)C[C@H](O)[C@@H]1O (some centres not stated) | inactive |

From PubChem BioAssay AID1347150 (National Center for Advancing Translational Sciences (NCATS), 2019)
